Assay outcomes from PubChem.
An excerpt weighted towards active compounds, which were near 7.6% of everything screened.
NS3h inh CB – hepatitis C NS3 helicase inhibition, primary screen; inhibition, % at 100 µM; AID 687043; hit rate 1.6% among 16,000; NS3h Cy5-dT15 DNA binding, fluorescence polarization;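 active = inhibition above the average over every tested compound plus 3 SD, cut at about 40% in these data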
Cy5 interf NS3h – enhances or quenches Cy5 fluorescence in NS3h assay. AID 720488. Cy5-dT15 DNA with NS3h, fluorescence interference; actives lie on both sides; signal over control mean, under 1 quenches. fluorescence interference ratio at 100 µM. hit rate 6% among 16,000;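 active = compound fluorescence over control fluorescence at most 0.8, a quencher, or at least a set upper limit, an enhancer; inactive = ratio between 0.8 and the set upper limit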
HCV NS3h conf – hepatitis C NS3 helicase inhibition, confirmation. hit rate 20% among 240. shares compounds with NS3h inh CB. inhibition, % at 100 µM. NS3h binding to Cy5-dT15 DNA, fluorescence polarization. AID 720485;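 active = percent inhibition of 50% or more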
SSB-DNA FP CB – counter-screen for HCV NS3 helicase inhibitors: E. coli SSB binding; shares compounds with NS3h inh CB; E. coli SSB binding Cy5-dT15, fluorescence polarization; inhibition, % at 100 µM; hit rate 40% among 240;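 active = inhibition of at least 50%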;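 also: displacers lower Cy5 polarization so higher inhibition means more SSB displaced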
Target sequence (P0AGE0 whole entry, looked up): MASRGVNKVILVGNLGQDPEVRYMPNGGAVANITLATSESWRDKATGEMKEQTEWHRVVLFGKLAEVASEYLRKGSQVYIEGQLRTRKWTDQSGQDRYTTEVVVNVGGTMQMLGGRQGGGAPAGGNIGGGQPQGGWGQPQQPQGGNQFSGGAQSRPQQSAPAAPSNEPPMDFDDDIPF
Cy5 SSB fluor CB – enhances or quenches Cy5-DNA fluorescence with E. coli SSB | shares compounds with NS3h inh CB | Cy5-dT15/E. coli SSB fluorescence interference; actives lie on both sides | fluorescence interference ratio at 100 µM | hit rate 8% among 240 | AID 720487;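 active = fluorescence interference ratio at or above 1.2, signal boosting, or at or below 0.8, signal quenching; inactive = ratio between 0.8 and 1.2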;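 also: ratio of compound well signal to mean negative control signal so 1 means no effect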
Cy5 fluor confirm – confirmation counter-screen for HCV NS3 helicase inhibitors: fluorescence interference. shares compounds with NS3h inh CB. Cy5-dT15 DNA/NS3h fluorescence interference counterscreen. fluorescence interference ratio at 100 µM, hits read low. hit rate 44% among 240;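 active = fluorescence interference ratio at or below 0.8 quencher or at or above a set limitenhancer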;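 also: ratio of compound fluorescence to mean of negative controls so 1 means no interference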
Numbers without * were called inactive; · = no result given.

SMILES	NS3h inh CB	Cy5 interf NS3h	HCV NS3h conf	SSB-DNA FP CB	Cy5 SSB fluor CB	Cy5 fluor confirm
O=C(Nc1cccc(Cl)c1)c1ccccc1Br	-2	0.8*	·	·	·	·
Cc1ccc(-c2nc3cc(Cl)ccc3o2)cc1NC(=O)c1ccc2c(c1)OCCO2	-4	1.2	·	·	·	·
CN1C(=O)/C(=C/c2ccc(-c3ccc(C(=O)O)cc3)o2)SC1=S	76*	1.2*	11	34	0.92	0.99
O=C(Nc1ccc(F)c([N+](=O)[O-])c1)c1ccc2ccccc2c1	39	0.73*	40	50*	0.7*	0.78*
O=C(NCc1ccccc1)c1nn2c(C(F)(F)F)cc(-c3cccs3)nc2c1Cl	18	1	·	·	·	·
COc1ccccc1C(=O)Nc1cc(C)cc(C)c1	15	0.68*	·	·	·	·
COc1cc(OC)c(C=C2C(=O)NC(=S)NC2=O)cc1Br	59*	1	15	38	0.98	0.97
COc1ccccc1/C=C1\SC(=S)N(c2ccc(F)cc2)C1=O	-1	1	·	·	·	·
CN(C1=NC(=O)/C(=C\C(Cl)=C\c2ccc([N+](=O)[O-])cc2)S1)c1ccc(O)cc1	1	0.4*	·	·	·	·
COC(OC)c1cn(-c2ccccc2)nc1-c1ccccc1	15	0.89	·	·	·	·
COc1ccc(/C=C2/C(C)=C(C#N)c3nc(N)c(C#N)c(C)c32)cc1Br	14	0.96	·	·	·	·
NS(=O)(=O)c1ccc(N=C2NC(=O)CS2)cc1	7	1.1	·	·	·	·
Cc1ccc(S(=O)(=O)n2cc(C=C3C(=O)NC(=S)NC3=O)c3ccccc32)cc1	61*	0.82	20	82*	0.86	0.85
C=CCCCC(=O)Nc1ccc(Cl)cc1Cl	10	0.97	·	·	·	·
CCN1C(=O)/C(=C\c2cccc(O)c2)SC1=S	34	1	·	·	·	·
Cc1ccc(N2C(=O)/C(=C/c3ccccc3C)C(=O)NC2=S)cc1	3	1	·	·	·	·
CC1=NN(c2ccc(S(N)(=O)=O)cc2)C(=O)/C1=C\c1ccc(C(C)C)cc1	7	0.94	·	·	·	·
COc1ccc(/C=C/C(=O)Nc2cccc([N+](=O)[O-])c2)cc1Br	14	1	·	·	·	·
O=C1NC(=O)N(c2ccc(Cl)cc2)C(=O)/C1=C/c1ccc(-c2ccccc2C(=O)O)o1	44*	1.2	56*	30	0.95	0.91
O=C(O)CSc1nnc(-c2cccs2)n1-c1ccccc1	-1	1	·	·	·	·
Cc1ccc(N=Cc2ccc(C#N)cc2)cc1I	5	1	·	·	·	·
C=CCN1C(=O)/C(=C2\SC(=S)N(Cc3ccco3)C2=O)c2ccccc21	17	0.98	·	·	·	·
Cc1ccc(-c2nn(-c3cc(N4CCN(CCO)CC4)ccc3[N+](=O)[O-])c(=O)c3ccccc23)cc1C	7	0.96	·	·	·	·
CN(C)c1ccc(/C=C2\C(=O)NC(=S)N(c3ccc(Br)cc3)C2=O)cc1	64*	1.3*	20	96*	1.2*	0.87
CCOc1ccc(N2C(=O)NC(=O)C(=S(C)C)C2=O)cc1	0	1.1	·	·	·	·
SMILES	NS3h inh CB	Cy5 interf NS3h	HCV NS3h conf	SSB-DNA FP CB	Cy5 SSB fluor CB	Cy5 fluor confirm
COc1cc(/C=C2\C(=O)NC(=O)N(c3cc(C)cc(C)c3)C2=O)cc([N+](=O)[O-])c1O	60*	1.1	16	51*	0.85	0.74*
COc1cc(NC(=O)c2ccc(-c3cccc([N+](=O)[O-])c3)o2)ccc1NC(=O)c1ccco1	4	0.95	·	·	·	·
COc1ccc(-n2c(C)ccc2C)c(N)c1	6	0.92	·	·	·	·
O=C(Nc1ccc(Cl)cc1)c1ccc2c(c1)OCCO2	27	1.1	62*	76*	1.1	0.96
O=C(/C=C/c1cn(-c2ccccc2)nc1-c1ccccc1)c1cccs1	5	1	·	·	·	·
Nc1ccc(C(=O)Nc2cccc3ccccc23)cc1	14	1.1	·	·	·	·
Cc1cc(=O)n2[nH]c(-c3cccs3)cc2n1	1	1.1	·	·	·	·
COc1cc(OC)cc(C(=O)N2CCN(C3CCC(c4ccccc4)CC3)CC2)c1 (stereo not drawn)	13	0.82	·	·	·	·
CCOC(=O)c1sc(NC(=O)CCCOc2ccc(Cl)cc2Cl)nc1C	22	0.97	2	2	0.97	0.75*
O=c1[nH]c(=S)n(-c2ccccc2F)c(O)c1C=C1C=CC=N1	114*	0.57*	48	128*	0.74*	0.6*
CC(=O)Nc1ccc(N2C(=O)/C(=C/c3ccc([N+](=O)[O-])cc3)C=C2c2ccccc2)cc1	37	1.4*	12	36	1.1	0.99
O=C(NC(=S)Nc1ccc([N+](=O)[O-])cc1O)c1ccc(F)cc1	2	1	·	·	·	·
O=C(COc1cccc([N+](=O)[O-])c1)Nc1cccc(-c2nc3ccccc3[nH]2)c1	-11	0.96	·	·	·	·
O=C1C=CC(=O)N1c1ccc(Cc2ccc(N3C(=O)C=CC3=O)c(Cl)c2)cc1Cl	14	1	·	·	·	·
Cc1ccc(C(=O)Nc2ccc(I)cc2)cc1[N+](=O)[O-]	14	1.1	·	·	·	·
Cc1cc([N+](=O)[O-])ccc1-c1ccc(/C=C2/C(=O)NC(=S)N(c3ccc(Cl)cc3)C2=O)o1	6	1.2	·	·	·	·
COc1ccc(NS(=O)(=O)c2ccc(NC(=S)NC(=O)c3sc4cc(F)ccc4c3Cl)cc2)nn1	63*	0.98	14	8	1	0.76*
O=C(CSCc1cccc(Br)c1)NC1CCCCC1	20	0.96	·	·	·	·
CCOC(=O)C(C)Oc1ccc2c(C)c(C)c(=O)oc2c1 (stereo not drawn)	9	1	·	·	·	·
C=CCOc1ccc(C=C2C(=O)NC(=S)NC2=O)cc1OC	82*	1	51*	92*	0.93	0.77*
Cc1ccc(C(=O)O)cc1N1C(=O)C2C3C=CC(C3)C2C1=O (stereo not drawn)	-3	1.1	·	·	·	·
CCC1=NN2C(=N)/C(=C/c3ccc(-c4cccc([N+](=O)[O-])c4)o3)C(=O)N=C2S1	-4	0.94	·	·	·	·
O=C(c1nn2c(C(F)(F)F)cc(-c3ccccc3)nc2c1Cl)N1CCCC1	9	0.93	·	·	·	·
C#CCC(CC#C)(C(=O)OC)C(=O)OC	1	0.98	·	·	·	·
Cc1cccc(OCC(=O)Nc2ccc3c(c2)OCO3)c1C	13	0.95	·	·	·	·
SMILES	NS3h inh CB	Cy5 interf NS3h	HCV NS3h conf	SSB-DNA FP CB	Cy5 SSB fluor CB	Cy5 fluor confirm
COc1ccc(S(=O)(=O)N(CC(=O)Nc2cccc(Cl)c2)Cc2ccccc2)cc1OC	14	1.1	·	·	·	·
CC(C)COc1ccc(C(=O)Nc2ccc(-c3nc4ccccc4o3)cc2)cc1	36	1	·	·	·	·
CSc1ccc(S(=O)(=O)N(CC(=O)Nc2cccc(Br)c2)c2ccc(C)cc2)cc1	10	0.85	·	·	·	·
Cc1ccc(C)n1-c1ccc(C(=O)O)c(O)c1	90*	1.3*	101*	99*	0.92	0.98
O=C(O)c1cccc2c1NC(c1cccc3ccccc13)C1CC=CC21 (stereo not drawn)	50*	0.95	18	49	1	0.86
O=c1c2c(nc3cc(-c4cccs4)[nH]n13)CCS2	60*	1.1	-2	25	1	0.81
COc1ccc(OC)c(NC(=S)NC(NC(=O)Cc2cccc3ccccc23)C(Cl)(Cl)Cl)c1 (stereo not drawn)	3	1.1	·	·	·	·
COC(=O)c1cc(NC(=O)c2ccccc2Br)cc(C(=O)OC)c1	17	1	·	·	·	·
Cn1ccnc1/C=C(/OC(=O)c1ccccc1)c1ccccc1	3	1	·	·	·	·
COc1ccc(N2C(=O)C3C4C=CC(C5CC45)C3C2=O)c([N+](=O)[O-])c1 (stereo not drawn)	6	0.98	·	·	·	·
